High-throughput results (PubChem BioAssay)
SNCA expr inh: inhibitors of alpha-synuclein (SNCA) gene expression; HEK-293 SNCA-luciferase knock-in, luminescence, 24 h; Potency, µM (series often up to 57.2 µM), for the others: at the top dose activity change, negative = inhibition, most hits filed as inhibitors; 140,000 compounds, 0.17% hits; AID 1671194;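 also: plate controls were DMSO cells for no effect and cell-free wells for full effect; nearly all actives have a fitted effect of over 45% in size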
Luciferase inh: inhibitors of firefly (Photinus pyralis) luciferase; purified P. pyralis luciferase, luminescence, biochemical; Potency, µM (top dose mostly 115 µM), actives largely listed as inhibitors; 76,000 compounds, 2.5% hits; AID 1347043; also: % is scaled to controls: 0 for no effect and ±100 for the full control effect; nearly all actives have a fitted effect of over 65% in size
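Luminescence read by CCD imager after adding enzyme (10nM final) to wells holding compound, titrated in qHTS. Substrates 10uM each D-luciferin and ATP; buffer 50mM Tris acetate pH 7.5, 10mM Mg acetate, Tween-20, BSA.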
NIH3T3 tox: kills NIH 3T3 cells | Potency, µM (series often up to 96.7 µM), for inactives: top-dose activity change, negative = cytotoxicity, actives largely listed as inhibitors | NIH 3T3 viability, CellTiter-Glo ATP luminescence, 48-72 h | 94,000 compounds, 4.3% hits | AID 1345082; also: % is scaled to controls: 0 for no effect and ±100 for the full control effect; nearly all actives have a fitted effect of over 55% in size
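Luminescent ATP readout (CellTiter-Glo, 10 min RT) after 48 or 72 hr compound exposure of NIH 3T3 cells seeded at 400 cells/well in 1536-well format; quantitative HTS.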
HEK cytotox: cytotoxic compounds in HEK 293 cells; HEK 293 viability, ATP luminescence (CellTiter-Glo), 48-72 h; Potency, µM (doses to about 115 µM), for inactives: at the highest dose activity change, negative = cytotoxicity, most hits filed as inhibitors; 94,000 compounds, 6.6% hits; also: % is scaled to controls: 0 for no effect and ±100 for the full control effect; nearly all actives have a fitted effect of over 60% in size
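HEK 293 seeded at 250 cells/well receive compound via pintool. After 48 or 72 hr at 37 degree Celsius, 5% CO2 and 95% humidity, CellTiter-Glo is dispensed and luminescence read following 10 min at room temperature.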
SNCA viab count: cell viability loss counter-screen; Potency, µM (series often up to 57.1 µM), for the others: at the highest dose activity change, negative = cytotoxicity, actives largely listed as cytotoxic; 150,000 compounds, 0.12% hits; AID 1671193; HEK-293-SNCA-luc viability, GF-AFC fluorescence, 24 h;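 also: 0% = DMSO-treated cells and -100% = medium-only wells without cells; nearly all actives have a fitted effect of over 30% in size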
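Cytotoxicity counterscreen: after 24 h compound treatment of genome-edited SNCA-luciferase HEK-293 cells, live-cell protease substrate GF-AFC read by fluorescence after 30 min; activity scaled between DMSO (0%) and medium-only (-100%), curves Hill-fitted.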
hNpr1 antagonist: blocks ANP-stimulated signaling of human Npr1 receptor; HEK293 hNpr1 GloSensor cGMP, ANP-stimulated luminescence; Potency, µM (top dose mostly 46.3 µM), without a hit: top-dose activity change, negative = inhibition, hits mostly inhibitors; 76,000 compounds, 1.6% hits; AID 1347048; calls by dose curve; also: % is scaled to controls: 0 for no effect and ±100 for the full control effect; nearly all actives have a fitted effect of over 60% in size
Target sequence (P16066 whole entry, looked up): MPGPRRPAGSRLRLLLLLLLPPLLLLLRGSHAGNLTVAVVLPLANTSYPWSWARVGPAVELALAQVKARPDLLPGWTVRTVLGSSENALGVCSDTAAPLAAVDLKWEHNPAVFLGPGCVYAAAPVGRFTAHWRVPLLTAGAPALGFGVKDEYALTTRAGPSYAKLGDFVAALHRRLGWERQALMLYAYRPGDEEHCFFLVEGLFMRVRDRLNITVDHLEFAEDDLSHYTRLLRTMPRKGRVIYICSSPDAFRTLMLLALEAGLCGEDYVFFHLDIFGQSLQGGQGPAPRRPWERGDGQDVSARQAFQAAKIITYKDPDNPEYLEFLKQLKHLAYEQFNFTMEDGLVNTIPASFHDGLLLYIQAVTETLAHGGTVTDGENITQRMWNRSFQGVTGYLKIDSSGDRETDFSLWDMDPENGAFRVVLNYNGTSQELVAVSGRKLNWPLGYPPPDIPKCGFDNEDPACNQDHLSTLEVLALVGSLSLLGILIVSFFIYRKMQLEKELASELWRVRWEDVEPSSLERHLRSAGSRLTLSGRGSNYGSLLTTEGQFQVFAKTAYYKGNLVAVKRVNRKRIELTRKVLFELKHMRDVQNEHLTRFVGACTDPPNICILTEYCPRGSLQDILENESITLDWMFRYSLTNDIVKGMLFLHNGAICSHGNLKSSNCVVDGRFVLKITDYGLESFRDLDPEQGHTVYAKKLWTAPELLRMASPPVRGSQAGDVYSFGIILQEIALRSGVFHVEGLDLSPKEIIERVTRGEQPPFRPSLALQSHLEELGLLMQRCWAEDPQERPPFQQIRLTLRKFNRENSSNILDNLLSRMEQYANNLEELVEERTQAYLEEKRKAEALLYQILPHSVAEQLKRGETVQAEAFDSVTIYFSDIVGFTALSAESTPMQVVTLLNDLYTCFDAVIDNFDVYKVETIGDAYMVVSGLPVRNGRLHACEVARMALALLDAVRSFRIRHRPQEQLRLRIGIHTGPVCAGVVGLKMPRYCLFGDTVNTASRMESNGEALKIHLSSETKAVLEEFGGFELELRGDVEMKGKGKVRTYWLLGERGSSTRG
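Compound pre-incubated 30 min at room temperature on GloSensor-loaded HEK293 cells stably carrying hNpr1 and the pGS-40F cGMP biosensor. Stimulation uses hNppA at 0.1 nM final; luminescence is taken at baseline and 20 min post-agonist.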
NPR1 antag cnf: hNpr1 antagonism, confirmation assay | shares compounds with hNpr1 antagonist | HEK293 hNpr1 cGMP GloSensor luminescence, ANP-stimulated | Potency, µM (highest dose often 57.6 µM), inactives show top-dose activity change, negative = inhibition, actives largely listed as inhibitors | 1,400 compounds, 76% hits | AID 1347044; calls by dose curve; also: nearly all actives have a fitted effect of over 70% in size
Npr2 selectivity: antagonizes human Npr2, subtype selectivity check | shares compounds with hNpr1 antagonist | HEK293 hNpr2 GloSensor cGMP luminescence, CNP-stimulated | Potency, µM (doses to about 57.6 µM), for inactives: at the highest dose activity change, negative = inhibition, hits mostly inhibitors | 1,400 compounds, 67% hits; calls by dose curve; also: nearly all actives have a fitted effect of over 70% in size
FLuc inh counter: inhibits firefly luciferase, false Npr1 antagonist flag. shares compounds with hNpr1 antagonist. purified FLuc enzyme, luminescence, Km substrate. Potency, µM (doses to about 57.6 µM), for inactives: top-dose activity change, negative = inhibition, actives largely listed as inhibitors. 1,400 compounds, 0.7% hits; also: 0% is about no effect
GloSensor ctrl: reduces cGMP signal in GloSensor control cells | AID 1347051 | 1,400 compounds, 69% hits | shares compounds with hNpr1 antagonist | HEK293 GloSensor cGMP, SNP-stimulated, luminescence | Potency, µM (highest dose often 57.6 µM), inactives show at the top dose activity change, negative = inhibition, usual class: inhibitors; calls by dose curve; also: % is scaled to controls: 0 for no effect and ±100 for the full control effect; nearly all actives have a fitted effect of over 70% in size
Starred values were filed as active, the others as inactive; [ ] = dose if it differs, or a comment. Only some compounds are listed: those with a hit (about 7.4% of all), similar ones and a draw of the others. Unless noted, calls follow the shape of the dose curve; as a rule, active = well fitted curve in the direction sought with a large enough effect; inconclusive = small, poorly fitted or top-dose-only effect, or another doubt; inactive = no such curve, though single readings can be large; an effect the other way counts as inactive or inconclusive. Potency is read from the fitted curve at half-maximal effect.

Results for COc1ccccc1-c1ccc(CN2CCCCC2C(=O)N2CCOCC2)cc1 (stereo not given) ?
SNCA expr inh: -3.9%; NIH3T3 tox: -37.6%; HEK cytotox: inconclusive; SNCA viab count: 7.4%

Results for CC(C)CNC(=O)c1nc2cccnc2n(CCc2ccccc2)c1=O ?
SNCA expr inh: -2.4%; NIH3T3 tox: inconclusive; HEK cytotox: inconclusive; SNCA viab count: -9.1%[12.5 µM]

Results for COc1ccc(C(=O)N2CCC3(C2)C(=O)N(Cc2ccccc2)c2ccccc23)cc1 (stereo not given) ?
SNCA expr inh: inconclusive; Luciferase inh: inactive; NIH3T3 tox: inconclusive; HEK cytotox: inconclusive; SNCA viab count: 11.2µM*; hNpr1 antagonist: 5.01µM*; NPR1 antag cnf: 17.2µM*; Npr2 selectivity: 17.2µM*; FLuc inh counter: -1.1%; GloSensor ctrl: 10.9µM*

What do the screens show for `O=C(c1ccc2[nH]ccc2c1)N1CCN(c2cc(-c3ccccc3)[nH]n2)CC1`?
SNCA expr inh: 0.4%; Luciferase inh: inactive; NIH3T3 tox: inconclusive; HEK cytotox: inconclusive; SNCA viab count: -5.6%; hNpr1 antagonist: inconclusive; NPR1 antag cnf: inconclusive; Npr2 selectivity: inconclusive; FLuc inh counter: 1.2%; GloSensor ctrl: -27.1%

How did O=C(CNC(=O)c1ccc(-c2cccc(C(F)(F)F)c2)cc1)NCCc1ccc(F)cc1 do in these assays?
SNCA expr inh: -8.8%; NIH3T3 tox: inconclusive; HEK cytotox: inconclusive; SNCA viab count: -3.4%[12.5 µM]

Results for COc1ccc(C2(C(=O)NC3CCCc4c3[nH]c3ccccc43)CCOCC2)cc1 (stereo not given) ?
SNCA expr inh: -8.2%; Luciferase inh: inactive; NIH3T3 tox: 39.8µM*; HEK cytotox: inconclusive; SNCA viab count: 5.3%; hNpr1 antagonist: inconclusive; NPR1 antag cnf: 21.7µM*; Npr2 selectivity: 15.3µM*; FLuc inh counter: -0.9%; GloSensor ctrl: -4.8%

Results for CSc1ccc(-c2cccc(C(=O)NCC(=O)NCc3cccs3)c2)cc1 ?
SNCA expr inh: -2.2%; NIH3T3 tox: inconclusive; HEK cytotox: inconclusive; SNCA viab count: -8.6%

What do the screens show for `COc1ccc(-c2noc(CC3CCN(C(=O)Cc4cccc(C)c4)CC3)n2)cc1`?
SNCA expr inh: inconclusive; Luciferase inh: inactive; NIH3T3 tox: inconclusive; HEK cytotox: 39.8µM*; SNCA viab count: -27.6%; hNpr1 antagonist: 12.6µM*; NPR1 antag cnf: 21.7µM*; Npr2 selectivity: 19.3µM*; FLuc inh counter: 4.2%; GloSensor ctrl: 17.2µM*

What do the screens show for `O=C(NCCc1ccccc1)c1cc2n(n1)CC(c1ccc(Cl)cc1)OC2` (stereo not given)?
SNCA expr inh: 3.2%; Luciferase inh: inactive; NIH3T3 tox: inconclusive; HEK cytotox: inconclusive; SNCA viab count: -0.2%; hNpr1 antagonist: inconclusive; NPR1 antag cnf: inconclusive; Npr2 selectivity: inconclusive; FLuc inh counter: -3.7%; GloSensor ctrl: inconclusive

What do the screens show for `CCOc1ccc(CC(=O)N2CCC(Cc3nc(-c4ccc(OC)cc4)no3)CC2)cc1`?
SNCA expr inh: -28.4%; Luciferase inh: inactive; NIH3T3 tox: inconclusive; HEK cytotox: inconclusive; SNCA viab count: -10.4%; hNpr1 antagonist: 4.47µM*; NPR1 antag cnf: 2.73µM*; Npr2 selectivity: 3.85µM*; FLuc inh counter: -1.0%; GloSensor ctrl: 3.43µM*

Results for CCN1CC(C)(C)CN([S+](=O)([O-])c2ccc(C)cc2)CC1=O ?
NIH3T3 tox: inconclusive; HEK cytotox: -19.6%

What do the screens show for `CC1=C[C@@H](CN2CCOCC2)[C@H](C(C)C)C[C@H]1Cc1nnc(C)o1`?
SNCA expr inh: -19.2%[87.6 µM]; Luciferase inh: inactive; NIH3T3 tox: -16.6%[174 µM]; HEK cytotox: inconclusive; SNCA viab count: -11.4%[87.6 µM]; hNpr1 antagonist: 0.2%[70.6 µM]

What do the screens show for `COc1cc(C(=O)N2CCc3c([nH]c4ccccc34)C2c2ccc(F)cc2)cc(OC)c1OC` (stereo not given)?
SNCA expr inh: inconclusive; SNCA viab count: -6.9%

How did Cc1nn(C)c(C)c1C(C)NC(=O)c1ccc(CC2CCN(C(=O)C3CC3)CC2)cc1 (stereo not given) do in these assays?
SNCA expr inh: inconclusive; Luciferase inh: inactive; NIH3T3 tox: inconclusive; HEK cytotox: inconclusive; SNCA viab count: 8.3%; hNpr1 antagonist: 11.2µM*; NPR1 antag cnf: 17.2µM*; Npr2 selectivity: 17.2µM*; FLuc inh counter: 8.1%; GloSensor ctrl: 15.3µM*

Results for Cc1ccc(F)cc1CN1CCOc2cc([S+](=O)([O-])N(C)C)ccc2C1 ?
SNCA expr inh: -9.8%[87.6 µM]; Luciferase inh: inactive; NIH3T3 tox: inconclusive; HEK cytotox: 39.8µM*; SNCA viab count: 0.3%[87.6 µM]; hNpr1 antagonist: 35.5µM*; NPR1 antag cnf: 39.6µM*; Npr2 selectivity: 39.6µM*; FLuc inh counter: -2.4%[86.2 µM]; GloSensor ctrl: 35.3µM*

Results for CCCCCN(CCC(=O)NCc1ccc2c(c1)OCO2)C(=O)c1cc(C)oc1C ?
SNCA expr inh: -26.2%; Luciferase inh: inactive; NIH3T3 tox: 31.6µM*; HEK cytotox: inconclusive; SNCA viab count: 0.0%; hNpr1 antagonist: 12.6µM*; NPR1 antag cnf: inconclusive; Npr2 selectivity: inconclusive; FLuc inh counter: 2.4%; GloSensor ctrl: 1.1%

Results for Cn1nnnc1C1CCCN(C(=O)COc2ccccc2)C1 (stereo not given) ?
SNCA expr inh: -4.5%; NIH3T3 tox: -14.0%; HEK cytotox: -4.3%; SNCA viab count: 3.8%
